Only some compounds are listed: those with a hit (about 4.6% of all), similar ones and a draw of the others.
PfHsp90 yeast 2: growth inhibition of yeast expressing Plasmodium Hsp90 | S. cerevisiae expressing PfHsp90, BacTiter-Glo ATP, 48 h; yeast lacking PDR1 and PDR3 efflux regulators | 0.32% of 310,000 active | inhibition, % at 9.4 µM | AID 504621;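 active = every replicate shows inhibition above about 80%, whatever the replicate mean, limit read from the data; inconclusive = mean inhibition reaches the set limit but some replicate falls short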;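 note: 0% = DMSO neutral controls and 100% = 20 µM radicicol positive controls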
TIM10 inh: TIM10 yeast growth inhibition | 1.4% of 330,000 active | S. cerevisiae TIM10 strain growth, BacTiter-Glo luminescence, 24 h | inhibition, % at 10 µM | AID 463195;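 active = inhibition of 40% or more at the single tested concentration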;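 note: wild-type TIM10 isogenic control strain grown at permissive 25 °C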
tim10-1 inh: inhibits growth of tim10-1 mutant yeast; S. cerevisiae tim10-1 ts strain growth, BacTiter-Glo, 24 h; inhibition, % at 20 µM; 2.2% of 330,000 active; AID 463190;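 active = inhibition of at least 40%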;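 note: mutant grown at 25 °C; 0% = DMSO wells with yeast and 100% = wells holding no yeast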
NLRP3 yeast inh: blocks the NALP3 inflammasome reconstituted in yeast; Yeast reconstituted NLRP3/ASC/caspase-1, beta-gal luminescence, 24 h; inhibition, % at 10 µM; 0.39% of 330,000 active; AID 2825;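 active = inhibition of 50% or more; inactive = inhibition below 50%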;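 note: plate controls were induced DMSO wells for no effect and uninduced yeast grown without galactose for full effect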
tim23-1 inh: inhibits growth of tim23-1 mutant yeast; 1.3% of 330,000 active; S. cerevisiae tim23-1 growth, BacTiter-Glo luminescence, 24 h; inhibition, % at 20 µM; AID 463212;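 active = growth inhibition of the mutant yeast at or above 50%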;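 note: temperature-sensitive mutant grown at 25 °C; plate controls were DMSO-treated mutant yeast for no effect and medium wells lacking yeast for full effect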
SKKanGAS inh: inhibitors of SKKanGAS S. pyogenes growth in kanamycin (SK-promoter or general growth effect). BacTiter-Glo, 6 h. inhibition, % at 7.5 µM. 1.3% of 300,000 active;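 active = mean replicate score, as percent of positive control median, at least 50; inconclusive = mean below 50 but one replicate at or above 50; inactive = mean and every replicate below 50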;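 note: strain carries kanamycin resistance gene driven by streptokinase promoter and grows in 40 µg/ml kanamycin; loss of luminescence reflects streptokinase promoter inhibition or plain growth inhibition; 0% = median of DMSO wells and 100% = positive control at its reference dose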
tim10-1 confirm: tim10-1 yeast growth inhibition, confirmed; shares compounds with tim10-1 inh; S. cerevisiae tim10-1 ts strain growth, BacTiter-Glo, 24 h; inhibition, % at 20 µM; 56% of 7,400 active;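 active = inhibition of yeast growth at or above a set limit in either of two repeat tests at 20 µM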;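 note: tim10-1 mutant grown at permissive 25 °C to find synthetic lethal compounds; 0% = DMSO yeast wells and 100% = medium wells without yeast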
TIM10 conf: confirmation of TIM10 yeast growth inhibitors; shares compounds with TIM10 inh; S. cerevisiae tim10 strain growth, BacTiter-Glo luminescence, 24 h; inhibition, % at 10 µM; 63% of 4,600 active;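 active = inhibition of yeast growth at or above a set limit in either of two replicates at 10 µM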;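 note: this counterscreen used the strain with wild-type TIM10; 0% = yeast with DMSO and 100% = medium wells lacking yeast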
tim23-1 confirm: tim23-1 yeast growth inhibition, confirmed | shares compounds with tim23-1 inh | S. cerevisiae tim23-1 growth, BacTiter-Glo luminescence, 24 h | inhibition, % at 20 µM | 83% of 4,400 active;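 active = inhibition above about 39% in either of two replicate wells at 20 µM, limit read from the data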;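 note: temperature-sensitive tim23-1 mutant grown at 25 °C; 0% = DMSO wells with yeast and 100% = medium wells without yeast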
* marks the source's active call; other numbers are inactive results; u = inconclusive; x = no result given.

SMILES	PfHsp90 yeast 2	TIM10 inh	tim10-1 inh	NLRP3 yeast inh	tim23-1 inh	SKKanGAS inh	tim10-1 confirm	TIM10 conf	others
CCOC(=O)c1c(C)[nH]c(C(C)=NNC(=O)c2cccs2)c1C	-18	17	9	13	6	x	x	x
CCN1C(=O)/C(=C\C(=O)c2cccs2)c2cc(Br)ccc21	103*	74*	49*	20	72*	38	34*	65*	tim23-1 confirm=25
O=C1CC(c2ccc(F)cc2)CC(O)=C1C=NCCN1CCN(C(=O)Nc2ccccc2)CC1 (stereo not drawn)	10	7	-11	11	-4	-3	x	x
COC(=O)c1c(S(C)(=O)=O)nc(-c2ccccc2)[nH]c1=O	-9	-1	-12	6	6	1	x	x
CN1/C(=C/C2CC(=O)N(c3ccc([N+](=O)[O-])cc3)C2=O)C(C)(C)c2ccccc21 (stereo not drawn)	-2	51*	66*	0	51*	6	62*	42*	tim23-1 confirm=66*
CNC(=S)N/N=C(\C)c1ccccc1	-7	18	22	6	16	-3	x	x
O=C(NNC(=O)c1ccc(Cl)cc1Cl)Nc1ccccc1	5	2	6	3	5	3	x	x
Oc1c(Cl)cc(Cl)cc1/C=N/NC(=S)NC1CC2C=CC1C2 (stereo not drawn)	-20	36	48*	13	57*	111*	50*	x	tim23-1 confirm=72*
N/C(Cc1ccc(Cl)cc1)=N\OC(=O)c1ccccc1	35	87*	53*	43	69*	23	17	1	tim23-1 confirm=44*
Cc1ccc(-n2c(SCC(N)=O)nc3c(c2=O)C2(CCCC2)Cc2ccccc2-3)cc1	12	32	49*	6	52*	18	36*	x	tim23-1 confirm=44*
COc1ccccc1/C=C/C(=O)NC(=S)N(C)C1CCCCC1	-10	10	0	9	26	-7	x	x
CCOC(=O)c1cnc2c(OC)cccc2c1N1CC(C)CC(C)C1 (stereo not drawn)	21	28	42*	6	71*	25	35*	x	tim23-1 confirm=51*
COc1ccc(N2C(=O)CSC(c3ccccc3)C2=O)cc1 (stereo not drawn)	20	5	28	2	20	-2	x	x
COc1cccc(CN2C(=NC(=O)C3CC3)SC3CS(=O)(=O)CC32)c1 (stereo not drawn)	-12	6	5	5	1	-11	x	x
CCCN(CC(=O)Nc1ccccc1C)C(=O)c1ccc(COc2ccccc2)cc1	16	-7	13	13	17	2	x	x
C/C(=N\Nc1ccc([N+](=O)[O-])cc1)c1ccc(O)cc1	-42	24	44*	-5	70*	-4	19	x	tim23-1 confirm=55*
CC(C)(C)C1C/C(=C/c2ccccn2)C(=O)/C(=C/c2ccccn2)C1 (stereo not drawn)	100*	69*	66*	27	68*	5	70*	75*	tim23-1 confirm=27
CCC(=O)N1CCN(c2ccc(NC(=O)c3ccc([N+](=O)[O-])o3)cc2Cl)CC1	-6	x	x	x	x	18	x	x
Cc1nn(-c2ccccc2)c2c1C1(C(=O)N3c4c(cccc41)C(C)CC3(C)C)C(C#N)=C(N)O2 (stereo not drawn)	-16	52*	75*	3	69*	12	73*	43*	tim23-1 confirm=78*
COc1ccccc1C/C(N)=N/OC(=O)/C=C/c1ccccc1	-13	83*	53*	3	75*	2	33*	83*	tim23-1 confirm=76*
Cc1ccc(NC2=C(Cl)C(=O)OC2OC(=O)c2ccccc2)c(C)c1 (stereo not drawn)	-1	18	30	16	36	15	x	x
Oc1ccc(Cl)cc1/C=N/c1nccs1	4	30	45*	16	55*	-5	44*	x	tim23-1 confirm=30
O=c1c2c([N+](=O)[O-])cc([N+](=O)[O-])cc2sn1-c1ccc(Br)cc1	-8	19	85*	14	54*	x	93*	x	tim23-1 confirm=70*
Cc1ccccc1NC(=S)NCc1ccc2[nH]c3c(c2c1)CCCC3	-30	47*	49*	23	56*	9	30	43*	tim23-1 confirm=48*
O=C(NC(=S)NCCc1ccccc1)c1ccccc1	x	43*	45*	7	55*	-1	20	41*	tim23-1 confirm=48*
SMILES	PfHsp90 yeast 2	TIM10 inh	tim10-1 inh	NLRP3 yeast inh	tim23-1 inh	SKKanGAS inh	tim10-1 confirm	TIM10 conf	others
C#Cc1cccc(NC(=O)c2ccc(Cl)cc2Cl)c1	16	59*	53*	-1	68*	-3	43*	52*	tim23-1 confirm=61*
CCN(Cc1ccccc1)C(c1ccncc1)c1nnnn1C(C)(C)C (stereo not drawn)	-22	30	41*	3	53*	-8	39*	x	tim23-1 confirm=37
O=C(O)CCC(=O)Nc1ccc(N=Nc2ccccc2)cc1	x	x	x	x	x	-2	x	x
Cc1ccc(Nc2ccc([N+](=O)[O-])nc2[N+](=O)[O-])cc1	1	42*	42*	18	53*	1	27	25	tim23-1 confirm=43*
COc1cc(CNCc2cc(OC)c(OC)c(OC)c2)cc(OC)c1	6	-1	-5	14	2	4	x	x
CCN(C(=O)c1cc2c(=O)[nH]c3ccc(C)cc3c2s1)c1ccc(OC)cc1	-16	0	9	-16	-9	11	x	x
N/C(=N\OC(=O)C1CCCCC1)c1ccc(Cl)cc1	-19	48*	63*	-4	53*	2	53*	43*	tim23-1 confirm=38*
COc1ccc(C(=O)N/N=C\c2coc3ccc(Cl)cc3c2=O)cc1	-2	33	44*	12	84*	2	-4	x	tim23-1 confirm=75*
CC(C)(C)c1nnc(NC(=O)CCS(=O)(=O)c2ccccc2)s1	6	16	-3	13	15	3	x	x
O=C(OCn1ncc(Br)c(Br)c1=O)c1ccccc1Cl	90*	77*	58*	-27	73*	6	50*	-9	tim23-1 confirm=23
O=C(Nc1cccc(-c2nnc(-c3ccccc3)o2)c1)C1CC1	5	27	41*	24	60*	8	20	x	tim23-1 confirm=76*
CCN(CC)Cc1nc2c(c(=O)[nH]1)C1(CCCCC1)Cc1ccccc1-2	-14	50*	41*	-23	50*	2	41*	47*	tim23-1 confirm=40*
O=S(=O)(c1cccc(-c2n[nH]c(=S)n2-c2ccc(OC(F)(F)F)cc2)c1)N1CCOCC1	41	10	21	27	11	x	x	x
O=C(Nc1ccc(Cl)cc1)[C@@H]1[C@@H]2C(=O)N(c3ccc(Cl)cc3)C(=O)[C@@H]2[C@H]2C=CC=NN21	x	-23	18	-12	17	7	x	x

Bioassay records: PubChem, several laboratories
